Test results: PubChem BioAssay
The source made the active and inactive calls. Unless noted, no stated cut-off is given here; in the data, active means inhibition above about 30%; inactive means the rest.

Assay: 384-well plate pilot, post-Golgi transport modulator project, inhibition of yeast transport mutant growth (AID 636; in the data active means inhibition above about 31%)
Settings: absorbance 615 nm, about 18 h, active compounds read high

inhibition, inactive:
Cc1nc(CNS(=O)(=O)c2ccc3c(c2)OCCO3)cs1 2.24%
CCN(CCNC(=O)C1CCN(S(C)(=O)=O)CC1)c1ccccc1 -1.67%
CC(C)Cn1c(CN(Cc2ccccc2)Cc2ccccc2)nc2c1c(=O)n(C)c(=O)n2C -1.47%
CCc1ccc2c(CN(CC)Cc3nc4ccccc4c(=O)[nH]3)cc(=O)oc2c1 -1.32%
Cc1cc2oc(=O)cc(C)c2c(=O)o1 2.5%
Cc1ccccc1NC(=O)NCCCN1CCN(C2CCCCC2)CC1 -1.04%
COc1ccc(S(=O)(=O)NCCC(=O)NC2CCCCCCC2)cc1 0%
CCC(Oc1ccc2ccccc2c1)C(=O)O (stereo not given) -3.33%
COc1ccc(Br)cc1CNC(=O)CCc1nc(-c2ccc(C)cc2)no1 -4.34%
COc1ccc(S(=O)(=O)N2CCCC(C(=O)N3CCCCCC3)C2)cc1 (stereo not given) -5%
COc1ccccc1N1CC(O)=C(c2nc3ccccc3c(=O)[nH]2)C1=N -4.05%
COc1ccccc1NC(=O)C(O)C(O)C(=O)Nc1ccccc1OC (stereo not given) -7.43%
COc1cc(CC(=O)NCc2ccc3c(c2)OCO3)cc(OC)c1OC -1.84%
Cc1cc(OCC(=O)N2CCOCC2)cc2oc(=O)c3ccccc3c12 0.39%
COc1cccc(NC(=O)COC(=O)c2ccco2)c1 -6.8%
CN(Cc1ccccc1)Cc1nc2c(c(=O)n(C)c(=O)n2C)n1Cc1ccc(Cl)cc1 -0.67%
CCc1ccc(NC(=O)C2CC(=O)N(C(C)C)C2)cc1 (stereo not given) -4.13%
CCOC(=O)N1CCN(c2c(N3CCN(c4ccccn4)CC3)c(=O)c2=O)CC1 -2.67%
COc1cccc(Oc2cnc(N)nc2-c2ccc(OC)cc2O)c1 -0.52%
O=C(CSc1ncnc2c1oc1ccccc12)Nc1ccccc1F -2.27%
Cn1c(=O)c2c(nc(SCCCC#N)n2Cc2ccccc2F)n(C)c1=O -3.47%
Cn1c(=O)c2c([nH]c(=O)n2C)n(C)c1=O -2.21%
COc1ccc(-c2cc(C(=O)NCCc3ccccc3)no2)cc1OC -4.19%
CCCN1CCC(NC(=O)Nc2ccc(OC)c(OC)c2)CC1 -1.69%
c1nnc(NC2=NCCCCC2)s1 -2.16%
CCOC(=O)CSc1cn2c(n1)CCC2 -0.79%
COC(=O)c1sc(N2C(=O)C(O)=C(C(=O)c3ccc(C)o3)C2c2ccc(F)cc2)nc1C (stereo not given) -1.08%
CCOCCc1nnc(NC(=O)c2ccc(OC)c(OC)c2)s1 -6.4%
CN(C1CCCCC1)S(=O)(=O)c1ccc(NC(=O)c2ccco2)cc1 -5.26%
CCCOc1ccccc1NC(=O)c1c(-c2ccccc2)noc1C 1.67%
CCNC(=O)N(C(=O)NCC)n1c(C)nnc1C -5.33%
O=C(OCC#CCSc1nnc(-c2ccccc2)o1)c1cccs1 -6.13%
CC1(c2ccc(Cl)cc2)NC(=O)N(CC(=O)NC(=O)NCc2ccco2)C1=O (stereo not given) -3.82%
CCCN1C2=C(C(=O)CCC2)C(c2ccc(O)c(Br)c2)C2=C1CCCC2=O -7.11%
CCOC(=O)C1=C(CN2CCOCC2)NC(=O)NC1c1cc(C)ccc1C (stereo not given) -6.76%
Cc1ccc(C(C)C)c(OCCn2c(=O)oc3ccccc32)c1 0.79%
Cc1ccc(-c2csc3nnc(SCC(=O)NCc4ccco4)n23)cc1 -6.27%
CC1CCN(C(=O)CCNS(=O)(=O)c2ccccc2)CC1 -3.9%
Cc1ccc(C)c(-n2c(CNC(=O)c3ccco3)nnc2SCC(=O)Nc2nnc(C)s2)c1 -5.6%
CSc1nc(=NC(C)=O)ss1 -6.8%

Assay: growth suppression of yeast trafficking mutant, preliminary HTS, modulators of trafficking downstream of Golgi apparatus project, 1536-format plate, OD 615 nm (AID 637)
Settings: yeast transport mutant growth, absorbance 615 nm, 18 h; active compounds read high

inhibition, inactive:
Cc1nc(CNS(=O)(=O)c2ccc3c(c2)OCCO3)cs1 9.51%
CCN(CCNC(=O)C1CCN(S(C)(=O)=O)CC1)c1ccccc1 -1%
CC(C)Cn1c(CN(Cc2ccccc2)Cc2ccccc2)nc2c1c(=O)n(C)c(=O)n2C 3.93%
CCc1ccc2c(CN(CC)Cc3nc4ccccc4c(=O)[nH]3)cc(=O)oc2c1 -7.27%
Cc1cc2oc(=O)cc(C)c2c(=O)o1 -3.83%
Cc1ccccc1NC(=O)NCCCN1CCN(C2CCCCC2)CC1 0.16%
COc1ccc(S(=O)(=O)NCCC(=O)NC2CCCCCCC2)cc1 -8.2%
CCC(Oc1ccc2ccccc2c1)C(=O)O (stereo not given) 1.15%
COc1ccc(Br)cc1CNC(=O)CCc1nc(-c2ccc(C)cc2)no1 -4.67%
COc1ccc(S(=O)(=O)N2CCCC(C(=O)N3CCCCCC3)C2)cc1 (stereo not given) 2%
COc1ccccc1N1CC(O)=C(c2nc3ccccc3c(=O)[nH]2)C1=N 1.59%
COc1ccccc1NC(=O)C(O)C(O)C(=O)Nc1ccccc1OC (stereo not given) -2.83%
COc1cc(CC(=O)NCc2ccc3c(c2)OCO3)cc(OC)c1OC 3.45%
Cc1cc(OCC(=O)N2CCOCC2)cc2oc(=O)c3ccccc3c12 -10.8%
COc1cccc(NC(=O)COC(=O)c2ccco2)c1 -1.27%
CN(Cc1ccccc1)Cc1nc2c(c(=O)n(C)c(=O)n2C)n1Cc1ccc(Cl)cc1 7.05%
CCc1ccc(NC(=O)C2CC(=O)N(C(C)C)C2)cc1 (stereo not given) -2.46%
CCOC(=O)N1CCN(c2c(N3CCN(c4ccccn4)CC3)c(=O)c2=O)CC1 -2.79%
COc1cccc(Oc2cnc(N)nc2-c2ccc(OC)cc2O)c1 -5.5%
O=C(CSc1ncnc2c1oc1ccccc12)Nc1ccccc1F -1.33%
Cn1c(=O)c2c(nc(SCCCC#N)n2Cc2ccccc2F)n(C)c1=O -3.67%
Cn1c(=O)c2c([nH]c(=O)n2C)n(C)c1=O 7.21%
COc1ccc(-c2cc(C(=O)NCCc3ccccc3)no2)cc1OC -12.7%
CCCN1CCC(NC(=O)Nc2ccc(OC)c(OC)c2)CC1 -2.33%
c1nnc(NC2=NCCCCC2)s1 -7.5%
CCOC(=O)CSc1cn2c(n1)CCC2 -8.87%
COC(=O)c1sc(N2C(=O)C(O)=C(C(=O)c3ccc(C)o3)C2c2ccc(F)cc2)nc1C (stereo not given) -1.48%
CCOCCc1nnc(NC(=O)c2ccc(OC)c(OC)c2)s1 -3.39%
CN(C1CCCCC1)S(=O)(=O)c1ccc(NC(=O)c2ccco2)cc1 -0.67%
CCCOc1ccccc1NC(=O)c1c(-c2ccccc2)noc1C 5%
CCNC(=O)N(C(=O)NCC)n1c(C)nnc1C 1.48%
O=C(OCC#CCSc1nnc(-c2ccccc2)o1)c1cccs1 -4.92%
CC1(c2ccc(Cl)cc2)NC(=O)N(CC(=O)NC(=O)NCc2ccco2)C1=O (stereo not given) -0.33%
CCCN1C2=C(C(=O)CCC2)C(c2ccc(O)c(Br)c2)C2=C1CCCC2=O 2%
CCOC(=O)C1=C(CN2CCOCC2)NC(=O)NC1c1cc(C)ccc1C (stereo not given) 4.33%
Cc1ccc(C(C)C)c(OCCn2c(=O)oc3ccccc32)c1 -3.83%
Cc1ccc(-c2csc3nnc(SCC(=O)NCc4ccco4)n23)cc1 -4.19%
CC1CCN(C(=O)CCNS(=O)(=O)c2ccccc2)CC1 -2.06%
Cc1ccc(C)c(-n2c(CNC(=O)c3ccco3)nnc2SCC(=O)Nc2nnc(C)s2)c1 3.5%
CSc1nc(=NC(C)=O)ss1 -10%
